# Assay results from PubChem BioAssay AID1445 (SRMLSC, 2008).
# Screen size: about 220,000 compounds; about 910 (0.41%) were called active.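 Rule for the calls: active = primary inhibition above the hit cutoff, then over 50% inhibition at one or more dose response concentrations (cut at about 23% in these data, passing the limit was not always enough); inconclusive = conflicting primary data, or primary hits not chosen for dose response; inactive = low primary inhibition, or under 50% at every dose.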 The full list was thinned out, with actives kept by preference. Potency and affinity values are given separately.
# Molecular target: Aminopeptidase N (Plasmodium falciparum (isolate 3D7)) (UniProt O96935)
# Assay: malaria alanyl aminopeptidase activity blockers – biochemical, fluorogenic H-Leu-NHMec substrate, 1536-well (AID 1445);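 note: plate controls were DMSO full reaction for no effect and no enzyme background for full effect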
# Conditions: recombinant M1AAP, H-Leu-NHMec fluorogenic kinetic assay; at 30 µM, active compounds read high unless noted
# Chain of Aminopeptidase N (Plasmodium falciparum (isolate 3D7)) (O96935 whole entry, looked up): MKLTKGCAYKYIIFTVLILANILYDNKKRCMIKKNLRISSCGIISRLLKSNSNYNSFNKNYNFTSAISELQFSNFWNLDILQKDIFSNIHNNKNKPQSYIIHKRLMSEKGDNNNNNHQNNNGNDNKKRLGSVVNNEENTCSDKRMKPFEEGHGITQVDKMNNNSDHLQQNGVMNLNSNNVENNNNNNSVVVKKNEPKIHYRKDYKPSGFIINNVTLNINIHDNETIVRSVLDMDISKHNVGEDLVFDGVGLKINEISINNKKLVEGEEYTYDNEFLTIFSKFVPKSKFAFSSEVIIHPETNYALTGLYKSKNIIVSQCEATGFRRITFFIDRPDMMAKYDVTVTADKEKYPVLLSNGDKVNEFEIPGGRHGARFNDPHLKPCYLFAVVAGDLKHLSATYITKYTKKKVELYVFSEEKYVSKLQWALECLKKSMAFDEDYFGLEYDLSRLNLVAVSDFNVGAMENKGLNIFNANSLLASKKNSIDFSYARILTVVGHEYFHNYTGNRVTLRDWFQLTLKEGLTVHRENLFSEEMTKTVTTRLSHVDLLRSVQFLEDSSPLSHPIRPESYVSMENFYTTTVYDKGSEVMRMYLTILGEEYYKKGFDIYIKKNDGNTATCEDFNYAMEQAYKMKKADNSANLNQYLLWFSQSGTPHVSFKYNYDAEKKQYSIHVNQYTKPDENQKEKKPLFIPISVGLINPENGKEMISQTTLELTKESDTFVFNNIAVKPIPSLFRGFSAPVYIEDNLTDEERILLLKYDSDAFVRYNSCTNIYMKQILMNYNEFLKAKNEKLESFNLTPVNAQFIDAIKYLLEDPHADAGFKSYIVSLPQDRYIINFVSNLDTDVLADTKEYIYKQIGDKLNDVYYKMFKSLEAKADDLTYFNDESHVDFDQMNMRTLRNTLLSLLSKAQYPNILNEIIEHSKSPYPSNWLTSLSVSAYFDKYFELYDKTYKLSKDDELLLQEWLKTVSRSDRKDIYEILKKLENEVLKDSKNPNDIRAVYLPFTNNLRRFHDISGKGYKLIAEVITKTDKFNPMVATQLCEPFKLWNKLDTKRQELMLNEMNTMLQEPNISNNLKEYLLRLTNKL
row,SMILES,inhibition
1,CCc1ccc(S(=O)(=O)Nc2ccc(-c3nc4cccnc4s3)cc2)s1,27.2% (active)
2,O=C1OC(/C(=C\Nc2ccccc2)[N+](=O)[O-])c2ccccc21 (stereo not given),7.21% (inactive)
3,CC(NC(=O)CN(C1CCCCC1)S(C)(=O)=O)c1ccccc1 (stereo not given),2.9% (inactive)
4,CCn1c(O)c(/C=N/N=C2CCCCC2)c2cc(C3=NNC(=O)CC3)ccc21,4.81% (inactive)
5,CC(=O)Oc1cc2oc(=O)c3c(c2cc1Cl)CCC3,38.1% (inactive)
6,Cc1oc2c(CN3CCCC3)c(O)ccc2c(=O)c1-c1ccccc1,9.3% (inactive)
7,Cc1ccc(-c2nc(SCC(=O)NCCN3C(=O)CSC3=O)[nH]c2-c2ccc(C)cc2)cc1,-5.28% (inactive)
8,CC(=O)Nc1ccc(/C=N/NC(=O)c2cc3cc(C)ccc3nc2C)cc1,2.63% (inactive)
9,COc1cc(/C=C2\SC(=S)N(C(C(=O)O)c3ccccc3)C2=O)cc(OC)c1OC (stereo not given),18.4% (inactive)
10,Cc1ccc(NC(=O)CN2C(=O)S/C(=C\c3ccc(-c4cccc(C(=O)O)c4C)o3)C2=O)cc1C,8.24% (inactive)
11,Cc1ccc(S(=O)(=O)N(C)C)cc1NC(=O)Nc1ccccc1,3.2% (inactive)
12,O=C(O)c1ccc(N2C(=O)c3[nH]nc(-c4ccccc4)c3C2c2ccccc2)cc1 (stereo not given),2.78% (inactive)
13,O=C(CSc1nccn1-c1cccc(Cl)c1)Nc1ccc2c(c1)OCCO2,24.5% (active)
14,CCOc1ccc(N2CC(=O)N/C2=N\c2nc(C)cc(C)n2)cc1,0.69% (inactive)
15,O=C(NNC(=O)C1CCN(S(=O)(=O)c2cccc(C(F)(F)F)c2)CC1)C1CC1,-0.46% (inactive)
16,CN(C)c1ccc(NC(=O)c2sc(SCC(=O)Nc3nccs3)nc2N)cc1,25.2% (active)
17,Oc1ccc(Cl)cc1N=Cc1sc2ccccc2c1Cl,21% (inactive)
18,Cc1cc(Cl)c2ccc(Cl)cc2n1,0.44% (inactive)
19,O=C(Nc1cccc(S(=O)(=O)N2CCCCC2)c1)c1ccccc1NS(=O)(=O)c1ccc(F)cc1,11.5% (inactive)
20,Cc1cc(C2=CC(C)(c3cc(C)oc3C)Nc3nc(C(F)(F)F)nn32)c(C)o1 (stereo not given),6.98% (inactive)
21,Cc1cccc(NC(=O)N2CCC(c3nc4ccccc4o3)CC2)c1,10% (inactive)
22,CCCCNC(=S)NNC(=O)CCn1cc(C)cn1,4.21% (inactive)
23,Cc1ccc(S(=O)(=O)N2c3ccccc3CC2C)cc1 (stereo not given),2.44% (inactive)
24,COC(=O)c1ccc(NC(=O)C2CC2)o1,-0.61% (inactive)
25,Cc1cc(C)c2c(-n3cccc3)c(C(=O)O)sc2n1,12.2% (inactive)
26,COc1ccc(NS(=O)(=O)c2cccc(-c3nnc4n3CCCCC4)c2)cc1,20% (inactive)
27,Cc1ccccc1C(=O)Nc1ccnc(-c2ccncc2)n1,-1.17% (inactive)
28,O=C(NCc1ccc2c(c1)OCO2)C1CCCN(S(=O)(=O)c2cccc3nonc23)C1 (stereo not given),27.8% (active)

row,SMILES,inhibition
1,O=S(=O)(Nc1cccnc1)c1cc(Cl)ccc1Cl,25.4% (active)
2,CCOC(=O)c1ccc(N2C(=O)C(O)=C(C(C)=O)C2c2ccc(O)c(OC)c2)cc1 (stereo not given),11% (inactive)
3,CCCCCc1ccc(CC(=O)O)cc1,3% (inactive)
4,CCOC(=O)CC1C(=O)NCCN1C(=O)c1cc2c(=O)n3ccccc3nc2s1 (stereo not given),-1.82% (inactive)
5,CC(O)CNCCCOc1ccc(Cl)cc1C(C)(C)C (stereo not given),2.63% (inactive)
6,CCN(CC)CCCNC(=O)C(C)n1c2ccccc2c2nc(=O)cc(C)n21 (stereo not given),3.31% (inactive)
7,Cc1cc(NC(=O)c2cncc(Br)c2)n(-c2ccccn2)n1,1.7% (inactive)
8,CCN(CC)CCOC(=O)c1cccc2c1-c1ccccc1C2O (stereo not given),1.02% (inactive)
9,O=C(O)CCC(=O)OC1CC2CCC1C2 (stereo not given),-3.14% (inactive)
10,O=c1cc(-c2ccccc2Cl)oc2c(NS(=O)(=O)c3ccccc3OC(F)(F)F)ccc(O)c12,3.26% (inactive)
11,CC(=O)NNC(=S)NCCc1ccccc1,6.55% (inactive)
12,CC(C)Oc1ccc(C(CC(=O)O)NC(=O)C2CCCCC2)cc1 (stereo not given),-1.13% (inactive)
13,CCOC(=O)C1=C(C)N(c2ccc(OC)cc2)C(=O)/C1=C\c1ccc(O)c(OCC)c1,4.43% (inactive)
14,COc1cc(/C=C2\SC(=O)N(Cc3ccc(Cl)cc3)C2=O)cc([N+](=O)[O-])c1O,29.4% (inactive)
15,COc1ccc(C(=O)/C=C/Nc2cc(C)on2)cc1,8.8% (inactive)
16,CCc1cc(=O)oc2c(C)c(O)c(CN(C)C)cc12,9.74% (inactive)
17,COc1ccc(O)c(C2NC(CC(C)C)(C(=O)O)C3C(=O)N(Cc4ccccc4)C(=O)C23)c1 (stereo not given),13.5% (inactive)
18,COc1cc(/C=N/N=C2/NC(=O)C(CC(=O)O)S2)ccc1OCc1ccc(Cl)cc1 (stereo not given),21.8% (inactive)
19,Cc1ccc(S(=O)(=O)Nc2nc(C)c(C(=O)NNS(=O)(=O)c3ccccc3)s2)cc1,3.2% (inactive)
20,Cc1cc(CN(C)C(=O)CC2C(=O)NCCN2Cc2c(F)cccc2Cl)n[nH]1 (stereo not given),-2.19% (inactive)
21,Nc1nonc1C(=O)N/N=C/c1ccncc1,9.52% (inactive)
22,CCC(=O)NC(=S)NNC(=O)COc1ccc(Br)cc1,-1.75% (inactive)
23,CC(NC(=O)COc1ccc(N(C)S(=O)(=O)c2ccccc2)cc1)c1ccccc1 (stereo not given),1.27% (inactive)
24,O=C1Nc2ccc(Cl)cc2C12Nc1ccccc1-c1nnc(SCc3ccccc3F)nc1O2 (stereo not given),19.9% (inactive)
25,COc1ccc(C2CC(c3c(-c4ccccc4)c4cc(Cl)ccc4[nH]c3=O)=NN2S(C)(=O)=O)cc1 (stereo not given),2.82% (inactive)
26,Cc1ccc(C(NC(=O)N2CCN(C)CC2)C(Cl)Cl)cc1F (stereo not given),0.01% (inactive)
27,Cc1ccc(OCc2nc(-c3ccccn3)n[nH]2)cc1,-24.5% (inactive)
